Screening results: PubChem BioAssay, The Scripps Research Institute Molecular Screening Center
Only some compounds are listed: those with a hit (about 1.1% of all), similar ones and a draw of the others.
OPRM1-OPRD1 inv – mu-delta opioid heterodimer inverse agonism; P35372+P41143; cell-based MOR-DOR heterodimer luminescence; inhibition, % at 9.3 µM; hit rate 0.21% among 340,000; AID 504357; in the data active = inhibition above about 22%, passing the limit was not always enough
MOR-DOR ag – OPRM1-OPRD1 heterodimerization agonism; cells, luminescence; activation, % at 9.3 µM; hit rate 0.3% among 340,000; AID 504326; in the data active = activation above about 18%
HTR5A inv ctr – HTR5A inverse agonism, opioid heterodimer counter-screen. HTR5A cell line, luminescence. inhibition, % at 9.3 µM. hit rate 0.083% among 340,000. AID 504634; in the data active = inhibition mostly above about 23%, no sharp cut-off; inactive = mostly below about 18%
Target sequence (P47898 whole entry, looked up): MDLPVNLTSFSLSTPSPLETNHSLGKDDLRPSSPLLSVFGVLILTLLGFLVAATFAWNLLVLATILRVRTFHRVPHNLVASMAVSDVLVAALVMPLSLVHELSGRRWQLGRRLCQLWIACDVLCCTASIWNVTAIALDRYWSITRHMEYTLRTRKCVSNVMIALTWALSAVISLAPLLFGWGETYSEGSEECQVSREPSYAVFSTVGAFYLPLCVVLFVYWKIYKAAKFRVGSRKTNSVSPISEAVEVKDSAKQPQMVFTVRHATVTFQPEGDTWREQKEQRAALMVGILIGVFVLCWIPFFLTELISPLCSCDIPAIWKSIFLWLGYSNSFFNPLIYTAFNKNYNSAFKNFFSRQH
HTR5A ag – counter-screen for OPRM1-OPRD1 agonists: human HTR5A agonism. activation, % at 9.3 µM. hit rate 0.61% among 340,000. AID 504692. HTR5A agonist assay, luminescence, cell-based. P47898; in the data active = activation mostly above about 9.5%, no sharp cut-off; inactive = mostly below about 7.6%
A number is an active result; 0 = inactive.

SMILES	OPRM1-OPRD1 inv	MOR-DOR ag	HTR5A inv ctr	HTR5A ag
C/C(=N\NC(=O)CSc1nc(C)cc(C)n1)c1ccc2c(c1)OCCO2	0	0	0	0
CCOC(=O)CNc1nc(Cl)nc(Nc2ccc(C)cc2)n1	0	0	0	13.8
CCOC(=O)c1ccc(N=c2scc(C)n2CC)cc1	0	0	0	13
Cc1ccc(NC2=C/C(=N\S(=O)(=O)c3cccs3)c3ccccc3C2=O)c(C)c1	0	22.4	0	0
Fc1ccc(NC(=S)NNc2ncc(C(F)(F)F)cc2Cl)c(F)c1	56	0	39	0
COC1Cc2ccccc2N(C(=O)N2CCN(CCO)CC2)c2ccccc21 (stereo unspecified)	0	0	0	14
O=C(CN(Cc1ccccc1)C(=O)CCl)c1cccc(Br)c1	0	33	0	38
Cc1ccc(SCCC(=O)N/N=C/c2cccnc2)cc1	0	0	0	0
O=C(CSC(=S)N1CCOCC1)c1cc2ccccc2oc1=O	0	0	0	10.0
CN(CCO)c1ccc(-c2nn(C)c(=O)c3ccccc23)cc1[N+](=O)[O-]	0	0	0	0
COc1cc(C(=O)ON=C2C3CC4CC(C3)CC2C4)cc(OC)c1OC	0	0	0	12
COc1ccc2[nH]c3c(c2c1)CCN1C(=O)N([C@@H](C)C(=O)NC2CCN(Cc4ccccc4)CC2)C(=O)[C@]31C	0	0	0	0
CC(=O)c1ccc(N=C2C(=O)Nc3ccccc32)cc1	52.9	0	0	0
c1ccc(N2CCN(c3ncnc4c3oc3ccccc34)CC2)cc1	0	0	0	14.2
CCC(CC)c1nnc(NC(=O)CC(C)c2ccccc2)s1 (stereo unspecified)	0	0	0	12
O=C(CN1CCN(C(=O)c2cncn2-c2ccccc2)CC1)Nc1ccccc1Cl	0	0	0	0
O=C(N/N=C/c1c[nH]c2ccccc12)c1cc(-c2ccc(-c3ccccc3)cc2)n[nH]1	0	0	0	12
CC(=O)Nc1ccc(Nc2nc3ccccc3nc2NS(=O)(=O)c2ccccc2)cc1	0	0	0	12
Oc1ccccc1C=NNc1nc2ccccc2s1	0	0	0	0
CCOC(=O)c1ccc(NC(=S)N(CCCN2CCN(CC)CC2)Cc2cccs2)cc1	0	0	0	0
O=C(CSC1CN(C(c2ccccc2)c2ccccc2)C1)N/N=C/c1ccc(Cl)cc1Cl	0	0	0	12.2
Cn1c(CNC(=O)CCNC(=O)c2cccc(Cl)c2)cc(=O)n(C)c1=O	0	0	0	0
CC1=C/C(=C(\c2cc(C)c(O)c(Br)c2)c2ccccc2S(=O)(=O)O)C=C(Br)C1=O	28	0	0	0
O=C(COc1cccc(Br)c1)Nc1ccc(Cl)c(S(=O)(=O)N2CCOCC2)c1	0	0	0	9.3
Cc1cc(NC(=O)c2ccco2)c(=O)n(Cc2cccc(C(F)(F)F)c2)c1	0	0	0	0
SMILES	OPRM1-OPRD1 inv	MOR-DOR ag	HTR5A inv ctr	HTR5A ag
O=C(CSc1ccc2c(c1)OCCO2)Nc1ccc(Br)cn1	0	0	0	10.9
CCN(Cc1ccccc1)C(=O)COC(=O)c1c(C)nsc1NC	0	0	0	0
Cc1c(C(=O)NC2CCCCC2)sc2ncnc(N3CCN(c4ccccc4)CC3)c12	0	0	0	11
C=CCNc1nc(Cl)nc(Nc2cc(Cl)ccc2OC)n1	0	0	0	0
Cc1cc(-n2cnnn2)cc(C)c1S(=O)(=O)NCCOc1ccccc1	0	0	0	0
Cc1ccc(C(=O)CNc2ccccc2C)cc1	0	0	0	0
Cc1noc(C)c1Cc1ccc(O)cc1	0	0	0	14.2
COC(=O)c1ccc(NC(=O)COc2ccc(C3C(C#N)=C(N)Oc4c3ccc3ccccc43)cc2OC)cc1 (stereo unspecified)	0	0	0	14
Cc1ccc(S(=O)(=O)CCC(=O)N2CCN(c3ccc([N+](=O)[O-])cc3)CC2)cc1	0	0	0	0
O=C(CC(Cc1ccccc1)C(=O)O)Nc1ccc(Cl)c(Cl)c1 (stereo unspecified)	0	0	0	10.0
O=Nc1c(O)c2ccccc2c2ccccc12	0	0	0	12
Cc1ccc(N=C2NC(=O)CS2)cc1	0	0	0	0
COc1cccc(C=NNc2nc3ccccc3s2)c1OC	0	0	0	9.7
O=C(NC1CCCCCC1)c1cccs1	0	0	0	0
CCCCNc1c(-c2ccc(OC)c(Sc3ccc(OC)cc3)c2)nc2ccccn12	0	0	0	11
NC(=O)COC(=O)c1ccc(S(=O)(=O)N2CCCCCC2)cc1	0	0	0	0
Cc1cc(S(=O)(=O)N2CCOCC2)ccc1OCC(=O)Nc1ccc(F)c(Cl)c1	0	0	0	0
CCCCOc1ccc(C2(C)CC(=O)NC2=O)cc1 (stereo unspecified)	0	0	0	11.5
O=C(O)C1CCN(C(=O)CSc2nc3ccccc3c(=O)n2-c2ccc(Cl)cc2)CC1	0	0	0	0
O=[N+]([O-])c1ccc(/C=N/N/C(=N/c2ccccn2)c2ccccn2)cc1	0	0	0	0
O=C(Nc1c(C(=O)N2CCCCC2)cnn1-c1ccccc1)c1ccccc1F	0	0	0	0
COc1ccc(NC(=O)Nc2cccc3c2O[C@H](CN(C)S(=O)(=O)c2ccc(OC)cc2)[C@@H](C)CN([C@H](C)CO)C3=O)cc1	0	0	0	0
CN(C(=O)COC(=O)C12CC3CC(CC(Cl)(C3)C1)C2)c1ccccc1	0	0	0	11.2
Cc1ccc2nc(NC(=O)CS(=O)(=O)Cc3ccccc3)sc2c1	0	0	0	0
CCCCc1nnc(NC(=O)c2oc3ccccc3c2C)s1	0	0	0	0
SMILES	OPRM1-OPRD1 inv	MOR-DOR ag	HTR5A inv ctr	HTR5A ag
Cc1ccc(C(C)C)c(OCC(O)CN(C)Cc2ccccc2)c1 (stereo unspecified)	0	0	0	12
COc1ccc(C(=O)CC(=O)c2ccc(C(C)(C)C)cc2)cc1	0	0	0	0
NC(=O)C1CCN(C(=O)c2cc(-c3ccc(Cl)s3)nc3ccccc23)CC1	0	0	0	0
N#Cc1c(NC(=O)C2CC(c3c(F)cccc3Cl)=NO2)sc2c1CCC2 (stereo unspecified)	0	0	0	0
CC(C)(C)C(=O)N1CCC(O)(CS(=O)(=O)Cc2ccccc2)CC1	0	0	0	0
CCC1COCCS(=O)(=O)N1Cc1ccc(F)cc1 (stereo unspecified)	0	0	0	0
COc1cc(/C=C2\COC/C(=C\c3ccc(O)c(OC)c3)C2=O)ccc1O	0	0	0	0
Cc1ccc2c(NC(=O)c3ccco3)cccc2n1	0	0	0	0
O=C1c2ccccc2C(=O)N1CC1c2ccccc2CCN1C(=O)C1CCCCC1 (stereo unspecified)	0	0	0	0
COc1ccc(CN(CCN(C)C)c2ccccn2)cc1	0	0	0	0
CCCCn1c(CCC(=O)O)nc2cc(S(=O)(=O)N3CCCC3)ccc21	0	0	0	8.3
COc1cc(/C=N/NC(=O)c2cc(-c3ccc4c(c3)OCO4)n[nH]2)ccc1O	0	0	0	0
